In PubChem BioAssay AID861 (The Scripps Research Institute Molecular Screening Center, 2007) one finds inhibition data, which are given here for five molecules.

Broadly, the inhibition is the relative decrease from the control value, in per cent.

Screen size: about 200,000 compounds; about 360 (0.18%) were called active. Rule as the data show it: active = inhibition above about 25%; inactive = the rest. The list comes from a sample in which actives are over-represented; it also holds similar structures and randomly drawn compounds.

Toll-like receptor 4 (Homo sapiens) + Myeloid differentiation primary response protein MyD88 (Homo sapiens), sequence (O00206 whole entry, looked up): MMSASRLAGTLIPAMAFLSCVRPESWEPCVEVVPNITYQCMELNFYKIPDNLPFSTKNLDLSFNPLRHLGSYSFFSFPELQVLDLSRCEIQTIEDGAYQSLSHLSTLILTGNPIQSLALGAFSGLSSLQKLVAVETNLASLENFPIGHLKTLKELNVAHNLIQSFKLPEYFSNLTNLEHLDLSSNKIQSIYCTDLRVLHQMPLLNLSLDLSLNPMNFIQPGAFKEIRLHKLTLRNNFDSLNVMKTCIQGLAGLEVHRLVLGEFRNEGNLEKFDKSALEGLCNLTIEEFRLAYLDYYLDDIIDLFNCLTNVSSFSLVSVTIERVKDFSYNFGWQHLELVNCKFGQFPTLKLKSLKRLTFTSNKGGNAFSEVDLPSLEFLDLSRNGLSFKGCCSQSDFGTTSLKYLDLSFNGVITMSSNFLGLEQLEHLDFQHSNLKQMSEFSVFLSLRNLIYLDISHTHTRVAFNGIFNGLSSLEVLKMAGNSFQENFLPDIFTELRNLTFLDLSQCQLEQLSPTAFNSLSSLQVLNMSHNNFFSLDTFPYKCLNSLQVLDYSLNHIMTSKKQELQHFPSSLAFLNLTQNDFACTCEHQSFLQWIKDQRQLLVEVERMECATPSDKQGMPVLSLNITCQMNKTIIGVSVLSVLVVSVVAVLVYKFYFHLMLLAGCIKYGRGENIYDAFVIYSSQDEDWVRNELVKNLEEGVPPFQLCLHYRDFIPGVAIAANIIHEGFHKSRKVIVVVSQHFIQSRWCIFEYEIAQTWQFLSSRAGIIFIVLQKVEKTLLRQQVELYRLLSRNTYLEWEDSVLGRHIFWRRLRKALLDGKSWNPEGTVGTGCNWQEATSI
Toll-like receptor 4 (Homo sapiens) + Myeloid differentiation primary response protein MyD88 (Homo sapiens), sequence (Q99836 whole entry, looked up): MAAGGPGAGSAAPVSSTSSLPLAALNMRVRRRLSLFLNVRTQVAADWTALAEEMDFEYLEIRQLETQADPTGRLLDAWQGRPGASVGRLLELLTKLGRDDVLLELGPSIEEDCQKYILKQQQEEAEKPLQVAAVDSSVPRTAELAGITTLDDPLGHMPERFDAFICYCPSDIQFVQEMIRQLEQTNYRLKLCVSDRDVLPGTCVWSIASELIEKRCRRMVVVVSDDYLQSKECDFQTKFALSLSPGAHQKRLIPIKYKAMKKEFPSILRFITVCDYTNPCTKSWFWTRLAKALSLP

The test has as its target Toll-like receptor 4 (Homo sapiens) + Myeloid differentiation primary response protein MyD88 (Homo sapiens) (UniProt O00206+Q99836). Put plainly: inhibitors of TLR4-MyD88 association in cells, primary screen, cell-based, HeLa CL3-4, BLA complementation, FRET ratio (AID 861).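 Also: 0% = vehicle and 100% = reference inhibitor.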 The settings on record: HeLa CL3-4 TLR4/MyD88 BLA complementation, at 8.4 µM, active compounds read high.
With `Fc1cccc(F)c1CN1CCN(Cc2c(F)cccc2F)CC1`, the inhibition is 6.5% (inactive). Under `CC(C)c1ccc(O)c(CN2CCN(c3ccccc3)CC2)c1` stands -8.07% (inactive). `COc1ccc(CN2CCN(c3ccccc3F)CC2)c(OC)c1`: the inhibition is 29.3% (active).

For `CN(C)CCCN=Cc1c(O)n(Cc2ccco2)c(=O)[nH]c1=O`, the inhibition is -1.36% (inactive). To `CCOc1ccc(C2SCC(=O)Nc3c2c(C)nn3C2CCOC(C)(C)C2)cc1` (stereo not given) belongs -12% (inactive).
